From PubChem BioAssay AID2517 (National Center for Advancing Translational Sciences (NCATS), 2010) come the findings set out here.

Values joined by “and” are separate entries in the source; they are usually repeats but may differ in a detail not shown here. Equal values may be shown once. In all, about 350,000 compounds went through this assay and about 1,200 (0.34%) were called active. Roughly 3% stayed inconclusive and do not appear here. Calls come from the whole dose curve; as a rule, active = well fitted inhibition curve with a large enough effect; inconclusive = small, poorly fitted or top-dose-only effect; inactive = no such curve, though single readings can be large or run the other way. The entries come from a sample that favours actives as a whole. Some compounds were tested as several samples or in several runs, with calls that do not always agree.
Potency is the fitted concentration of half-maximal effect.

For this experiment, the target named is DNA repair nuclease/redox regulator APEX1 (Homo sapiens) (UniProt P27695). Put plainly: qHTS Assay for Inhibitors of the Human Apurinic/apyrimidinic Endonuclease 1 (APE1).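 For activity change, negative = inhibition: plate controls were vehicle for no effect and reference inhibitor for full effect.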 Note: nearly all actives have a fitted effect of over 55% in size. Conditions: recombinant APE1, TAMRA/BHQ-2 abasic DNA cleavage fluorescence; series mostly up to 65.8 µM; activity change, negative = inhibition: at the top concentration. The text has this: The apurinic/apyrimidinic endonuclease APE1 is the primary mammalian enzyme responsible for the removal of abasic (or AP) sites in DNA and functions centrally in the base excision DNA repair (BER) pathway. […] Thus, targeting APE1 could improve the efficacy of current treatment paradigms by promoting selective sensitization or protection of diseased and normal cells, respectively.
Sequence of DNA repair nuclease/redox regulator APEX1 (Homo sapiens) (P27695 whole entry, looked up): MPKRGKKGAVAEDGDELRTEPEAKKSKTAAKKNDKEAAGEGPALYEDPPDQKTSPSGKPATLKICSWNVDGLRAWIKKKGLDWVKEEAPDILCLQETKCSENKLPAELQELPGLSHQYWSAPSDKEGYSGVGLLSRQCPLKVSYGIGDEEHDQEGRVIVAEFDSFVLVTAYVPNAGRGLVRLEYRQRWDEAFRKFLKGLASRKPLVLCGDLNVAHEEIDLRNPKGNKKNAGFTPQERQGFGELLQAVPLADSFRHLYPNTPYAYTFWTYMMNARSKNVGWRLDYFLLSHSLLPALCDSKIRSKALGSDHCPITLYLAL
Inhibition of APE1 activity was screened by utilizing double-stranded short substrate containing tetrahydrofuran (THF) abasic site labeled with rhodamine-type fluorophore (TAMRA) at the 5'-end and with non-fluorescent Black Hole Quencher-2 (BHQ-2) at the opposing 3'-end. An increase in the fluorescence intensity due to incision of the abasic site by APE1 was used to measure the enzyme activity.
NIH Chemical Genomics Center [NCGC]
NIH Molecular Libraries Probe Centers Network [MLPCN]
Assay Provider: David M. Wilson, III, National Institute on Aging, NIH
Three uL of enzyme solution (0.75 nM APE1 final concentration) was dispensed to 1536-well Greiner black solid bottom plates. […] The plates were incubated for 15 min at room temperature, and then 1 uL of substrate solution (50 nM final concentration of TAMRA/BHQ-2) was added to start the reaction. The plates were immediately transferred into ViewLux High-throughput CCD imager (Perkin-Elmer) in order to measure the reaction progress in kinetic mode (three reads every 60 seconds) using 525 nm excitation and 598 nm emission fluorescence protocol. The fluorescence intensity difference between the third and the first time points was used to compute reaction progress. Results were normalized to buffer only columns and NSC13755 positive controls and negative control DMSO treated wells.
(In general: qHTS replaces the single test concentration by a dilution series.)
On to `O=c1cc(-c2ccc(O)cc2)oc2c([C@@H]3O[C@H](CO)[C@@H](O)[C@H](O)[C@H]3O)c(O)cc(O)c12`, for which the Potency is 8.91 µM (active).
With `C[C@]12CC[C@@H]3C(=CCc4cc(O)ccc43)[C@@H]1CCC2=O`, the “activity change, negative = inhibition” value was 3.5% [at 21 µM] (inactive).
As for `CCN(CC)c1nc(C)cc(OP(=S)(OC)OC)n1`, the “activity change, negative = inhibition” value was -3.65% (inactive).
On the same count and under the same terms, in the case of `CCc1ccc(C2C(C#N)=C(N)Oc3n[nH]c(CC(=O)OC)c32)cc1` (stereo not given) it was 16.6% (inactive); in that of `CC(Cl)Cl`, 23.6% (inactive).
Same read-out and setting: in the case of `CCCCCCCCCCCCN=C(N)N` it was -1.22% (inactive).
On to `N#CC(C#N)=Cc1cc(O)c(O)c([N+](=O)[O-])c1`, for which the Potency is 5.62 µM (active).
As for `O=C(OCC1O[C@@H](OC(=O)c2cc(O)c(O)c(O)c2)[C@@H](OC(=O)c2cc(O)c(O)c(O)c2)[C@@H](OC(=O)c2cc(O)c(O)c(O)c2)[C@@H]1OC(=O)c1cc(O)c(O)c(O)c1)c1cc(O)c(O)c(O)c1` (stereo not given in full), the Potency was 0.0112 µM (active).
Same read-out and setting: the entry for `N#CCCCl` is “inactive”.
On to `CC(C)(C)C(O)(CCc1ccc(Cl)cc1)Cn1cncn1` (stereo not given), for which the “activity change, negative = inhibition” value was 1.98% (inactive).
As to `C[C@H]1C/C=C/[C@@H]2[C@@H]3O[C@]3(C)[C@@H](C)[C@H]3[C@H](Cc4ccccc4)NC(=O)[C@]32OC(=O)O/C=C/[C@](C)(O)C1=O`, the “activity change, negative = inhibition” value is 13.1% (inactive).
On the same count and under the same terms, in the case of `NCCCCC(N)C(=O)O` (stereo not given) it was 13.8% (inactive); in that of `CC(CCn1cccn1)NC(=O)CCc1nnc(CCc2ccccc2)o1` (stereo not given), 15.7% (inactive).
In the case of `CC(C)(c1ccccc1)c1ccc(O)cc1`, the “activity change, negative = inhibition” value was -2.65% (inactive).
Turning to `Cc1ccnc(-n2c(C)cc(/C=C3\C(=O)NC(=S)N(C)C3=O)c2C)c1`, the “activity change, negative = inhibition” value is 0.699% (inactive).
On to `C=CC#N`, for which the “activity change, negative = inhibition” value is 3.46% (inactive).
Same read-out and setting: the figure for `ClCCBr` is 5.56% (inactive).
On the same count and under the same terms, in the case of `Clc1ccccc1` it was 0.279% (inactive).
On to `COc1ccc(N2C(=O)/C(=C/c3ccco3)C(=O)NC2=S)cc1`, for which the Potency is 0.67 µM (active).
Turning to `N#Cc1cc(Br)c(O)c(Br)c1`, the “activity change, negative = inhibition” value is 2.28% (inactive).
On the same count and under the same terms, the figure for `CC(=O)c1ccc(-c2ccc(Cn3c(C)nc4cc(N)c(C)nc43)cc2)cc1` is 7.33% (inactive).
Regarding `CCCCC#N`, the “activity change, negative = inhibition” value was 9.97% (inactive).
As to `Cc1nc(SCC(=O)NC2CCCC2)[nH]c(=O)c1C`, the activity change, negative = inhibition was 63.8% [at 12.4 µM] (inactive).
Still for that read-out and setting: the figure for `CC(C)CC(C)Nc1ccc(Nc2ccccc2)cc1` (stereo not given) is 1.5% (inactive).
For `CCOc1cc(N2CCOCC2)c(OCC)cc1NC(=O)C1=NN(c2cccc(C)c2)C(=O)CC1`, the “activity change, negative = inhibition” value was 16.6% (inactive).
Consider `CC(C)Nc1nc(Cl)nc(NC(C)C)n1`, for which the Potency entry is “inactive and 22.4 µM (active)”.
Consider `Cc1c(C(=O)O)cccc1-n1c(C)cc(/C=C2\C(=O)NC(=O)N(c3ccc4c(c3)OCO4)C2=O)c1C`, for which the Potency is 14.1 µM (active).
For `CC(C)COC(=O)n1c(=O)oc2ccc(S(=O)(=O)N3CCCCC3)cc21`, the “activity change, negative = inhibition” value was 14.5% (inactive).
On to `ClC(Cl)=C(Cl)C(Cl)=C(Cl)Cl`, for which the “activity change, negative = inhibition” value is -1.33% (inactive).
Regarding `C=CCOC(=O)c1ccccc1C(=O)OCC=C`, the Potency entry is “inactive”.
Take `CC[N+](C)(CC)CCC[n+]1c(-c2ccccc2)c2cc(N)ccc2c2ccc(N)cc21`: the Potency is 2.12 µM (active).
For `CCC12CCN(CCc3ccccc3)CC1Oc1c(O)cccc12` (stereo not given), the “activity change, negative = inhibition” value was 15% (inactive).
The same measure, in the same setting: the figure for `Cc1cc(-c2n[nH]c(=S)n2-c2ccc(C)c(C)c2)no1` is 9.88% (inactive).
As to `CN(C)C1C(=O)C(C(N)=O)=C(O)[C@@]2(O)C(=O)C3=C(O)c4c(O)cccc4[C@@](C)(O)C3C[C@@H]12` (stereo not given in full), the “activity change, negative = inhibition” value was -13.5% (inactive).
On to `CC(=O)[O][Sn]([c]1ccccc1)([c]1ccccc1)[c]1ccccc1`, for which the “activity change, negative = inhibition” value is -9.07% (inactive).
